Measured values from PubChem BioAssay (NCATS).
Values joined by “and” are separate entries in the source; they are usually repeats but may differ in a detail not shown here. Identical values can stand only once. Records with an inconclusive call do not appear. Entries that show only a call come without a potency. Active and inactive are the calls of the source. Calls come from the whole dose curve; as a rule, active = well fitted inhibition curve with a large enough effect; inconclusive = small, poorly fitted or top-dose-only effect; inactive = no such curve, though single readings can be large or run the other way.

Assay: Primary qHTS for inhibitors of nuclear receptor binding SET domain protein 2 (NSD2) in an RCH-ACV wild type WT cells (2C) (AID 1645877); note: nearly all actives have a fitted effect of over 70% in size
Conditions: RCH-ACV (leukaemia line) NSD2 WT (2C) viability, CellTiter-Glo, 72 h; series mostly up to 44.9 µM
Text: Assay Provider: Jonathan D. Licht, MD
University of Florida College of Medicine, Gainesville, FL
Mutations in epigenetic regulators are common in relapsed pediatric acute lymphoblastic leukemia (ALL). Here, we uncovered the mechanism underlying the relapse of ALL driven by an activating mutation of the NSD2 histone methyltransferase (p.E1099K). […] Correction of this mutation restored glucocorticoid sensitivity. The transcriptional response to glucocorticoids was blocked in NSD2 mutant cells due to depressed glucocorticoid receptor (GR) levels and the failure of glucocorticoids to autoactivate GR expression. […] Pre-treatment of NSD2 p.E1099K cell lines and PDX samples with PRC2 inhibitors reversed glucocorticoid resistance in vitro and in vivo.
High-throughput drug screening of isogenic RCH-ACV cell lines was performed at the National Center for Advancing Translational Science (NCATS), National Institutes of Health as previously described (1). Briefly, isogenic RCH-ACV NSD2 p.E1099K mutant (9B) and WT cells (2C) were plated at 500 cells/well in a 1536-well plate with a 72-hour incubation with compounds prior to addition of CellTiter-Glo to assess cell viability. NCATS libraries screened include: NPC, MIPE 5.0, Kinase and NPACT. To determine compound activity in the qHTS assay, the concentration-response data for each sample was plotted and modeled by a four-parameter logistic fit yielding IC50 and efficacy (maximal response) values. The area under the curve (AUC) of the dose-response curve ensures both efficacy (magnitude of cell killing) and potency (concentration that elicits cell killing) are accounted for in the analysis of activity.
1. Tobie D Lee, Olivia W Lee, Kyle R Brimacombe, Lu Chen, Rajarshi Guha, Sabrina Lusvarghi, Bethilehem G Tebase, Carleen Klumpp-Thomas, Robert W Robey, Suresh V Ambudkar, Min Shen, Michael M Gottesman, Matthew D Hall. A High-Throughput Screen of a Library of Therapeutics Identifies Cytotoxic Substrates of P-glycoprotein. Mol Pharmacol. 2019, Nov;96(5):629-640.
Potency is the fitted concentration of half-maximal effect.

Row | SMILES | Potency
1 | COc1cccc(OC)c1C(=O)N[C@@H]1C(=O)N2[C@@H]1SC(C)(C)[C@@H]2C(=O)O | inactive
2 | CC(O)C(=O)O (stereo not given) | inactive
3 | CCCC(=O)O[C@]1(C(=O)CO)CC[C@H]2[C@@H]3CCC4=CC(=O)CC[C@]4(C)[C@H]3[C@@H](O)C[C@@]21C | 0.0299 µM (active)
4 | Cc1c(C(N)=O)cc([N+](=O)[O-])cc1[N+](=O)[O-] | inactive
5 | CCCN1CCCC[C@H]1C(=O)Nc1c(C)cccc1C | inactive
6 | CC(=O)OCC(=O)[C@@]12N=C(C)O[C@@H]1C[C@H]1[C@@H]3CCC4=CC(=O)C=C[C@]4(C)[C@H]3[C@@H](O)C[C@@]12C | 150 nM (active) and 417 nM (active)
7 | CCCCCC=CCC=CCCCCCCCC(=O)OCC | 18.8 µM (active)
8 | CCN(CC)CCNC(=O)COc1ccc(Cl)cc1 | inactive
9 | OCc1ccccc1O | inactive
10 | CCCCCCCCCCCCCCCC[N+](C)(C)CC | 0.299 µM (active)
11 | COc1c2occc2c(OC)c2c(=O)cc(C)oc12 | inactive
12 | COc1cc(OC)cc(OC)c1 | inactive
13 | CCCCc1nc(Cl)c(CO)n1Cc1ccc(-c2ccccc2-c2nn[nH]n2)cc1 | inactive
14 | CC1(C)OC[C@@H](COC(=O)CCc2ccc(OC[C@@H](O)CNCCNC(=O)N3CCOCC3)cc2)O1 | inactive
15 | N[C@H](Cc1c[nH]c2ccccc12)C(=O)O | inactive
16 | CC1(C)O[C@@H]2[C@@H](CO[C@@]3(COS(N)(=O)=O)OC(C)(C)O[C@@H]23)O1 | inactive
17 | Cc1nc2n(c(=O)c1CCN1CCC(c3noc4cc(F)ccc34)CC1)CCC[C@H]2O | inactive
18 | OC(CCN1CCCCC1)(c1ccccc1)c1ccccc1 | inactive
19 | COc1ccc(CN2CCN(C(c3ccc(F)cc3)c3ccc(F)cc3)CC2)c(OC)c1OC | 16.3 µM (active)
20 | NCCC(O)(P(=O)(O)O)P(=O)(O)O | inactive

Row | SMILES | Potency
21 | COc1ccc(CCN2CCC(Nc3nc4ccccc4n3Cc3ccc(F)cc3)CC2)cc1 | 5.31 µM (active)
22 | CC(C)=CCC1C(=O)N(c2ccccc2)N(c2ccccc2)C1=O | 15 µM (active)
23 | O=C(CCCN1CCC(O)(c2ccc(Br)cc2)CC1)c1ccc(F)cc1 | 18.8 µM (active)
24 | CC(=O)CC(c1ccc([N+](=O)[O-])cc1)c1c(O)c2ccccc2oc1=O (stereo not given) | inactive
25 | COc1cccc2c1C(=O)c1c(O)c3c(c(O)c1C2=O)C[C@@](O)(C(=O)CO)C[C@@H]3O[C@H]1C[C@H](N)[C@H](O)[C@H](C)O1 | 150 nM (active) and 26.3 nM (active)
26 | CC(=O)Nc1c(I)cc(I)c(C(=O)O)c1I | inactive
27 | OC[C@@H](O)[C@@H](O[C@@H]1O[C@H](CO)[C@H](O)[C@H](O)[C@H]1O)[C@H](O)[C@@H](O)CO | inactive
28 | COC(=O)C1=C(C)NC(C)=C(C(=O)O[C@@H]2CCCN(Cc3ccccc3)C2)[C@@H]1c1cccc([N+](=O)[O-])c1 | 20.5 µM (active)
29 | C[C@]12CC[C@@H]3c4ccc(O)cc4CC[C@H]3[C@@H]1CC[C@@H]2O | 7.42 µM (active)
30 | CN1C(CCl)Nc2cc(Cl)c(S(N)(=O)=O)cc2S1(=O)=O (stereo not given) | inactive
31 | CCCCOc1cc(C(=O)NCCN(CC)CC)c2ccccc2n1 | 23.7 µM (active)
32 | OC[C@H]1O[C@@H](n2cnc3c(=S)nc[nH]c32)[C@H](O)[C@@H]1O | 0.422 µM (active)
33 | CCOC(=O)c1cccc(N)c1 | inactive
34 | CC(=O)OCC(=O)[C@@]1(O)[C@H](C)C[C@H]2[C@@H]3CCC4=CC(=O)C=C[C@]4(C)[C@@]3(F)[C@@H](O)C[C@@]21C | 3.3 nM (active) and 12.9 nM (active)
35 | COc1cc(C=C2CCC/C(=C\c3ccc(O)c(OC)c3)C2=O)ccc1O | 0.188 µM (active)
36 | O=C(OCC(O)CO)c1ccccc1Nc1ccnc2cc(Cl)ccc12 (stereo not given) | 23.7 µM (active)
37 | N[C@@H](CCC(=O)N[C@@H](CS)C(=O)NCC(=O)O)C(=O)O | inactive
38 | COC(=O)[C@@H]1CC2=CC(=O)CC[C@]2(C)[C@@]23O[C@@H]2C[C@@]2(C)[C@@H](CC[C@@]24CCC(=O)O4)[C@H]13 | inactive
39 | CCC(=O)c1c(O)cc(O)cc1O | inactive
40 | CN(C)/N=N/c1nc[nH]c1C(N)=O | inactive
